Assay results published in PubChem BioAssay.
Inconclusive results are not listed. The source made the active and inactive calls.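 Rule for the calls, unless noted: active = cell viability at or below a set limit in both duplicate runs, the limit being the all-compound median minus 4 SD (cut at about 23% in these data, passing the limit was not always enough); inconclusive = no clear call, values can overlap the other calls; inactive = the rest.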

Assays:
[1] = reducers of endogenous Her2 protein level, primary screen, SKBR3 breast tumor cells, AlphaScreen, ATP viability (AID 461;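 active = Her2 level under about 52% in both replicate screens, with viability over 70% of control, limit read from the data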;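 for Her2 level: lower value means less Her2 protein in the cells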;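 for viability: percent of carrier control wells set as 100% viability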); conditions: 18-24 h, measured here: SKBR3 viability, ATP luminescence, at 10 µM
[2] = target: Receptor tyrosine-protein kinase erbB-2 (Homo sapiens) (UniProt P04626); assay: as above; conditions: 18-24 h, at 10 µM, stronger effect = lower value
Chain of Receptor tyrosine-protein kinase erbB-2 (Homo sapiens) (P04626 whole entry, looked up): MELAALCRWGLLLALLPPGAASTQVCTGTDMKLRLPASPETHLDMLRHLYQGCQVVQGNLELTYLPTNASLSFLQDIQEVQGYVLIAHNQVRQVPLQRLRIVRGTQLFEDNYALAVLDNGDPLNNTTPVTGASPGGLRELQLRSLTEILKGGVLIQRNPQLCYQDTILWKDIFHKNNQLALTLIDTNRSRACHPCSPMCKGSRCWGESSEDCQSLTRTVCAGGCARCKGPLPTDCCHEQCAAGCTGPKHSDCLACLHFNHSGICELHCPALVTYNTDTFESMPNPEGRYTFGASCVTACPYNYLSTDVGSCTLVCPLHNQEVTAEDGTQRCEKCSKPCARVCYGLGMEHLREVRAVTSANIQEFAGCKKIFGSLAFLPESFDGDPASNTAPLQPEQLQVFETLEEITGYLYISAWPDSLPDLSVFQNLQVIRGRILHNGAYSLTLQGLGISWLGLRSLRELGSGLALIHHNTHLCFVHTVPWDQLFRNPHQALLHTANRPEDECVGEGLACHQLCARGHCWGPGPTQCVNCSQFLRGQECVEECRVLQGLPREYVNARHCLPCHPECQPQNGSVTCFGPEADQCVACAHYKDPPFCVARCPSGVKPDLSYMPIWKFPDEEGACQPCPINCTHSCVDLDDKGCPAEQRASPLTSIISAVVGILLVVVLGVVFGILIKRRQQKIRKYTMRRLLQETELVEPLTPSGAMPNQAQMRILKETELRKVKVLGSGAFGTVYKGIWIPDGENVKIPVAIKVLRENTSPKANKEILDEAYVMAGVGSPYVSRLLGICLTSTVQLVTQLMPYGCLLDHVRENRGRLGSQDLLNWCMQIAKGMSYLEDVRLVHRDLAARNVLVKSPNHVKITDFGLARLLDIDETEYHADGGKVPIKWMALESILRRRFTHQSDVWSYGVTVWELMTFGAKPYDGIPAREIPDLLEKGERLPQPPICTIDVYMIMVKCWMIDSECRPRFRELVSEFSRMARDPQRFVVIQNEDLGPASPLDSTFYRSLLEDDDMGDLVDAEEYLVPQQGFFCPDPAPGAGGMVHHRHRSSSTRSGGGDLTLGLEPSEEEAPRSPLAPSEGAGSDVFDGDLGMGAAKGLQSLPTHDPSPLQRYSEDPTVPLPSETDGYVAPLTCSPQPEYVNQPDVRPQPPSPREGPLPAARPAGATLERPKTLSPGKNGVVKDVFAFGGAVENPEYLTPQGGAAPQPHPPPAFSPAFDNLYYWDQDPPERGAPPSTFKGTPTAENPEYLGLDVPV

[3] = SK-BR-3 cell growth inhibitors, pilot screen, 24 h, human (AID 572;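 active = viability at or below 10% of carrier control in both of two separate runs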;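 note: compound exposure lasted between 18 and 24 h rather than exactly 24 h; 100% = carrier-treated control wells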); conditions: SK-BR-3 viability, CellTiter-Glo luminescence, at 10 µM, stronger effect = lower value
[4] = HUVEC growth inhibition – cell-based, human, primary screen (AID 575;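 active = viability at or below 30% in both replicate assays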;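 note: 100% = median of untreated cell wells with 0.1% DMSO on each plate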); conditions: HUVEC proliferation, CellTiter-Glo luminescence, 72 h; at 10 µM; stronger effect = lower value
[5] = growth inhibitors of H69AR lung tumor, primary screen, human, duplicate replicates (AID 580;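 active = viability at or under a set limit in both replicates, limit being median viability minus 3 SD, cut at about 48% in these data, passing the limit was not always enough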;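 note: 100% = mean luminescence of untreated wells and 0% = no signal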); conditions: H69AR lung tumor cells viability, ATP luminescence, 72 h; at 10 µM; stronger effect = lower value
[6] = reversal of MRP1-mediated doxorubicin resistance, pilot screen, H69AR cells, doxorubicin co-treatment (AID 601;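 active = viability loss from added drug above about 55%, and viability with drug at most 40%, in both replicates, limit read from the data, passing the limit was not always enough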); conditions: CellTiter-Glo, 72 h, at 10 µM; for differential viability (reversal): stronger effect = higher value
[7] = 384-well plate pilot, post-Golgi transport modulator project, inhibition of yeast transport mutant growth (AID 636; in the data active = inhibition above about 31%); conditions: absorbance 615 nm, about 18 h, stronger effect = higher value
[8] = growth suppression of yeast trafficking mutant, preliminary HTS, modulators of trafficking downstream of Golgi apparatus project, 1536-format plate, OD 615 nm (AID 637; in the data active = inhibition above about 30%); conditions: yeast transport mutant growth, absorbance 615 nm, 18 h; stronger effect = higher value
[9] = OD615 S. cerevisiae growth inhibition, permissive medium, pilot counter-assay, permissive growth control for S. cerevisiae lifespan shortening project (AID 705;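 active = growth inhibition above 25% in both replicates, a cutoff set 3 SD above the mean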); conditions: OD615, 24 h, at 10 µM, stronger effect = higher value
[10] = Restrictive medium S. cerevisiae growth inhibition, OD615, pilot screen of yeast lifespan reduction project, restrictive growth control (AID 706;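 active = growth inhibition above a set limit, 3 SD over mean compound inhibition, in both replicates, cut at about 43% in these data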;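 note: modified DeaD lifespan yeast strain shifted to restrictive glucose medium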); conditions: OD615, 48 h, at 10 µM, stronger effect = higher value
[11] = viability gain of MRP-1-high H69AR cells under doxorubicin, pilot screen, MRP-1 activator project, CellTiter-Glo, duplicate (AID 807;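 active = viability increase at or above a cutoff of the median across tested compounds plus 3 SD, cut at about 8.5% in these data, passing the limit was not always enough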;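 note: compound pretreatment 18-22 h then 72 h combined with doxorubicin; 0% = doxorubicin alone and 100% = vehicle without doxorubicin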); conditions: H69AR viability with doxorubicin, CellTiter-Glo luminescence; at 10 µM; stronger effect = higher value
[12] = growth suppression of beta-catenin knockout HCT116, pilot screen, human colon tumor cells (AID 823); conditions: CellTiter-Glo, 60 h, at 10 µM, stronger effect = lower value;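 note: 0% = wells killed by 20 µM Hyamine and 100% = untreated DMSO cell wells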
[13] = growth suppression of PTEN-deleted HCT116, pilot screen, cell-based, HCT116 clonal line, CellTiter-Glo (AID 824;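 active = viability at or below 27.92% in each of two runs, the all-compound median minus 4 SD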;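 note: 0% = 20 µM Hyamine control and 100% = vehicle cell control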); conditions: 60 h, at 10 µM, stronger effect = lower value
[14] = inhibitors of the yeast RAM network, pilot screen, dse1pr::URA3 reporter, 5-FOA selection (AID 869;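 active = inhibition over a set limit, the all-compound mean plus 3 SD, in both replicate runs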;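 note: 0% = DMSO wells with no growth and 100% = 10 µM 1-NA-PP1 with full growth; RAM network block rescues cells from 5-FOA so hits raise OD615 growth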); conditions: S. cerevisiae dse1pr::URA3 5-FOA growth, OD615, 2 d; at 10 µM; stronger effect = higher value; strain carries analog-sensitive mutant Cbk1 kinase
[15] = RAM signaling pathway blockade in yeast – S. cerevisiae, Pdr1DBD-CYC8 efflux-inhibited sensitized strain, primary screen (AID 1298;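 active = RAM network inhibition above 8.4% in each of two replicates, 3 SD over the compound average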;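 note: 0% = DMSO untreated cells without growth and 100% = 10 µM 1-NA-PP1 full growth; higher means more yeast growth rescued from 5-FOA killing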); conditions: S. cerevisiae cbk1-as DSE1-URA3 strain, 5-FOA growth OD615, 2 d; at 50 µM; stronger effect = higher value
[16] = H69AR cells + 2 uM doxorubicin, measured here: viability with 2 uM doxorubicin, stronger effect = lower value
[17] = H69AR cells, compound alone cytotoxicity

| Compound | viability [1] | Her2 level [2] | viability [3] | viability [4] | viability [5] | differential viability (reversal) ([6]; H69AR cells + 2 uM doxorubicin) | viability [6, 16] | viability [6, 17] | inhibition [7] | inhibition [8] | growth inhibition [9] | growth inhibition [10] | viability increase [11] | viability [12] | viability [13] | inhibition [14] | RAM network inhibition [15] |
| --- | --- | --- | --- | --- | --- | --- | --- | --- | --- | --- | --- | --- | --- | --- | --- | --- | --- |
| CC(C)(NC(=O)N1CCCC1)c1cccc(C(C)(C)NC(=O)N2CCCC2)c1 | 98% | 81.5% (inactive) | 98% (inactive) | 97.7% (inactive) | 95.5% (inactive) | 5.27% (inactive) | 90.3% | 95.5% | -4.42% (inactive) | -4% (inactive) | 0.795% (inactive) | 3.39% (inactive) | -0.99% (inactive) | 100% (inactive) | 97.4% (inactive) | 0.535% (inactive) | 0.88% (inactive) |
| O=C(Cn1ncc2c(=O)oc3ccccc3c21)NCCCN1CCCC1=O | 86.5% | 106% (inactive) | 86.5% (inactive) | 93.1% (inactive) | 101% (inactive) | 16.6% (inactive) | 84.4% | 101% | 1.79% (inactive) | -3% (inactive) | 1.48% (inactive) | -6.73% (inactive) | -0.08% (inactive) | 101% (inactive) | 113% (inactive) | 1.86% (inactive) | 3.58% (inactive) |
| Cc1ccccc1NC(=O)C1CCCN(S(=O)(=O)c2cccc3cccnc23)C1 (stereo not drawn) | 90.5% | 96.5% (inactive) | 90.5% (inactive) | 94.6% (inactive) | 93.2% (inactive) | 0.99% (inactive) | 92.2% | 93.2% | -1.73% (inactive) | -5.25% (inactive) | -13.1% (inactive) | -16.6% (inactive) | -2.23% (inactive) | 82.1% (inactive) | 81.2% (inactive) | 3.01% (inactive) | 1.93% (inactive) |
| Cc1cc(C)c(C(=O)Nc2ccc(S(=O)(=O)Nc3onc(C)c3C)cc2)c(C)c1 | 110% | 100% (inactive) | 110% (inactive) | 79.5% (inactive) | 93.4% (inactive) | 6.5% (inactive) | 86.9% | 93.4% | -6.27% (inactive) | -1.48% (inactive) | -15% (inactive) | -9.75% (inactive) | 2.97% (inactive) | 93.3% (inactive) | 95.3% (inactive) | 2.68% (inactive) | 10.4% (inactive) |
